Results published in PubChem BioAssay (EPA / NIEHS).
Results filed as inconclusive are left out. Active and inactive are the calls of the source. How the source made its calls: active means hit-call score of the fitted dose curve at least 0.9, where 1 is the maximum; inconclusive means response in the unintended direction; inactive means score below 0.9.

Assays:
[1] = Tanguay_ZF_120hpf_SNOU_legacy: (Legacy) Oregon State University Tanguay Lab 120 Hour Post-fertilization zebrafish Assay for Snout Malformation (AID 2283637)
Outline: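 Dechorionated tropical 5D wild-type zebrafish embryos exposed statically from 6 to 120 hpf at 28C, one per well, in 0.64% DMSO. Snout malformation scored as present/absent by brightfield at 120 hpf; dead embryos not scored.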

[2] = Tanguay_ZF_120hpf_OTIC_legacy: (Legacy) Oregon State University Tanguay Lab 120 Hour Post-fertilization zebrafish Assay for Otic Vesicle Malformation (AID 2283639)
Outline: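 Otic vesicle malformation is read as a yes/no morphology call at 120 hpf. Exposure is static at 28C with 0.64% (vol/vol) DMSO; embryos that die are excluded from non-mortality endpoints.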

[3] = Tanguay_ZF_120hpf_PE_legacy: (Legacy) Oregon State University Tanguay Lab 120 Hour Post-fertilization zebrafish Assay for Pericardial Edema (AID 2283640);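 on AC50: potency for increased incidence of pericardial edema versus DMSO baseline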
Outline: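 Embryos from wild-type 5D adults were staged, then dosed in 0.64% DMSO. They were kept sealed in the dark at 28C until 120 hpf. Pericardial edema was then recorded as present or absent.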

[4] = Tanguay_ZF_120hpf_BRAI_legacy: (Legacy) Oregon State University Tanguay Lab 120 Hour Post-fertilization zebrafish Assay for Brain Malformation (AID 2283641)
Outline: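 Wild-type 5D larvae, static waterborne exposure to 120 hpf, 28C, 0.64% v/v DMSO. Brightfield scoring of brain defects, binary; dead embryos excluded. Positive ctrl 5uM trimethyltin chloride.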

[5] = Tanguay_ZF_120hpf_SOMI_legacy: (Legacy) Oregon State University Tanguay Lab 120 Hour Post-fertilization zebrafish Assay for Somite Malformation (AID 2283647)
Outline: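 Read-out: presence or absence of somite malformation in 120 hpf larvae, gain-of-signal relative to DMSO baseline. Embryos lacked chorion (pronase, 4 hpf) and were exposed statically from 6 hpf at 28C; dead larvae not scored.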

[6] = Tanguay_ZF_120hpf_PIG_legacy: (Legacy) Oregon State University Tanguay Lab 120 Hour Post-fertilization zebrafish Assay for Pigmentation Malformation (AID 2283650)
Outline: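 Dechorionated Tropical 5D wild-type embryos, one per well from 6 hpf, statically exposed at 28C in the dark until 120 hpf, 0.64% DMSO final. Pigmentation scored present/absent by brightfield microscopy; dead embryos not scored; fitted versus DMSO.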

[7] = Tanguay_ZF_120hpf_CIRC_legacy: (Legacy) Oregon State University Tanguay Lab 120 Hour Post-fertilization zebrafish Assay for Circulatory Malformation (AID 2283651)
Outline: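 Using wild-type Tropical 5D zebrafish, we exposed dechorionated embryos from 6 to 120 hpf in embryo medium with 0.64% DMSO. Circulatory defects were scored as present or absent; 5uM trimethyltin chloride served as positive control.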

[8] = Tanguay_ZF_120hpf_SWIM_legacy: (Legacy) Oregon State University Tanguay Lab 120 Hour Post-fertilization zebrafish Assay for Swim Bladder Malformation (AID 2283654);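 further: swim bladder malformation in each larva scored yes or no under brightfield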
Outline: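 Dechorionated wild-type Tropical 5D zebrafish embryos, one per well from 6 hpf, were statically exposed at 28C until 120 hpf in 0.64% DMSO. Swim bladder malformation scored as present/absent by brightfield microscopy; not scored in dead larvae.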

[9] = Tanguay_ZF_120hpf_NC_legacy: (Legacy) Oregon State University Tanguay Lab 120 Hour Post-fertilization zebrafish Assay for Notochord and Tail Malformation (AID 2283656)
Outline: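 Dechorionated 5D zebrafish, 1/well from 6 hpf; static exposure to 120 hpf, 28C, sealed, dark; final DMSO 0.64% v/v. NC scored binary (present/absent); dead embryos not scored. Fit vs DMSO baseline, gain direction.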

[10] = tested on: Thyroperoxidase (TPO), gene 54314; assay: CCTE_Simmons_AUR_rTPO: CCTE's Amplex UltraRed Assay for Thyroperoxidase (TPO) Inhibition, Simmons Lab (AID 2283662);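 on AC50: potency for loss of signal meaning inhibition of peroxidase activity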
Outline: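 Rat thyroid microsomal TPO + 25 uM AUR in 200 mM K phosphate; cpd 5 nM–87.5 uM [final], 8 conc, 0.5% DMSO; 300 uM H2O2 starts rxn; 37C dark 30 min; endpoint FI 544/590 nm; n=3.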

[11] = CCTE_Simmons_CellTiterGLO_HEK293T: Viability Assessment in CCTE's Assays for Thyroperoxidase (TPO) Inhibition, Simmons Lab (AID 2283665)
Outline: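 Cytotoxicity counter-screen: human HEK293T cells in low-serum (1% FBS) medium receive test chemical, 5 nM to 87.5 uM final, for 24 h; ATP is quantified by luciferase luminescence.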

[12] = Tanguay_ZF_120hpf_PFIN_legacy: (Legacy) Oregon State University Tanguay Lab 120 Hour Post-fertilization zebrafish Assay for Pectoral Fin Malformation (AID 2283648);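 further: each larva judged yes or no for fin defect by brightfield with dead larvae skipped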
Outline: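 Dechorionated Tropical 5D wild-type zebrafish embryos, one per well, statically exposed from 6 to 120 hpf at 28C with 0.64% DMSO final. Pectoral fin malformation scored present/absent by brightfield at 120 hpf; not scored in dead embryos.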

[13] = Tanguay_ZF_120hpf_TRUN_legacy: (Legacy) Oregon State University Tanguay Lab 120 Hour Post-fertilization zebrafish Assay for Truncated Body (AID 2283655)
Outline: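 Truncated body is recorded as a binary endpoint at 120 hpf by brightfield imaging of wild-type 5D larvae. Exposure runs statically from 6 hpf at 28C with 0.64% DMSO; embryos dying earlier are not scored.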

[14] = Tanguay_ZF_120hpf_TR_legacy: (Legacy) Oregon State University Tanguay Lab 120 Hour Post-fertilization zebrafish Assay for Touch Response (AID 2283667)
Outline: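 Tropical 5D wild-type zebrafish embryos statically exposed to 120 hpf at 28°C, sealed and dark-covered, 0.64% DMSO final; touch response scored as present/absent by brightfield microscopy at 120 hpf. Trimethyltin chloride 5 uM positive control; dead embryos not scored.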

[15] = Tanguay_ZF_120hpf_JAW_legacy: (Legacy) Oregon State University Tanguay Lab 120 Hour Post-fertilization zebrafish Assay for Jaw Malformation (AID 2283638);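 on AC50: active means more embryos with jaw malformation than DMSO controls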
Outline: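 Steps: dechorionate 4 hpf embryos (pronase); plate 1/well at 6 hpf; add test chemical, 0.64% DMSO final; seal, cover, hold at 28C statically to 120 hpf; score jaw defect presence/absence microscopically. Dead embryos not scored.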

[16] = Tanguay_ZF_120hpf_CFIN_legacy: (Legacy) Oregon State University Tanguay Lab 120 Hour Post-fertilization zebrafish Assay for Caudal Fin Malformation (AID 2283649)
Outline: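 Binary presence or absence of caudal fin malformation at 120 hpf, read by brightfield microscopy, with DMSO as baseline. Larvae came from 5D wild-type embryos exposed statically from 6 hpf at 28C after pronase dechorionation.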

Cn1cc[nH]c1=S
outcome [1]: inactive
outcome [2]: inactive
outcome [3]: inactive
outcome [4]: inactive
outcome [5]: inactive
outcome [6]: inactive
outcome [7]: inactive
outcome [8]: inactive
outcome [9]: inactive
AC50 [10]: 0.0542 µM (active)
outcome [11]: inactive

Cn1c(=O)c2[nH]cnc2n(C)c1=O
outcome [1]: inactive
outcome [2]: inactive
outcome [3]: inactive
outcome [12]: inactive
outcome [6]: inactive
outcome [7]: inactive
outcome [8]: inactive
outcome [13]: inactive
outcome [9]: inactive
outcome [14]: inactive

OC(Cn1cncn1)(Cn1cncn1)c1ccc(F)cc1F
outcome [1]: inactive
outcome [2]: inactive
outcome [3]: inactive
outcome [12]: inactive
outcome [6]: inactive
outcome [7]: inactive
outcome [8]: inactive
outcome [9]: inactive
outcome [14]: inactive

OCCNCCO
outcome [1]: inactive
outcome [15]: inactive
outcome [2]: inactive
outcome [3]: inactive
outcome [4]: inactive
outcome [5]: inactive
outcome [12]: inactive
outcome [16]: inactive
outcome [6]: inactive
outcome [7]: inactive
outcome [8]: inactive
outcome [13]: inactive
outcome [9]: inactive
outcome [14]: inactive

CC1(C)C(=O)N(Cl)C(=O)N1Cl
outcome [15]: inactive
outcome [2]: inactive
outcome [3]: inactive
outcome [4]: inactive
outcome [12]: inactive
outcome [16]: inactive
outcome [6]: inactive
outcome [7]: inactive
outcome [8]: inactive
outcome [13]: inactive
outcome [9]: inactive
outcome [14]: inactive

CCCCCOC(C)=O
outcome [1]: inactive
outcome [2]: inactive
outcome [3]: inactive
outcome [4]: inactive
outcome [5]: inactive
outcome [16]: inactive
outcome [6]: inactive
outcome [7]: inactive
outcome [8]: inactive
outcome [13]: inactive
outcome [9]: inactive
outcome [14]: inactive

C[C@@H](Oc1ccc(CNC(=O)c2cccnc2Oc2ccc3c(c2)OCO3)c(F)c1)C(=O)O
outcome [1]: inactive
outcome [2]: inactive
outcome [3]: inactive
outcome [4]: inactive
outcome [5]: inactive
outcome [12]: inactive
outcome [6]: inactive
outcome [8]: inactive
outcome [13]: inactive
AC50 [10]: 22.2 µM (active)
outcome [11]: inactive
outcome [14]: inactive

OCc1ccccc1
outcome [15]: inactive
outcome [2]: inactive
outcome [3]: inactive
outcome [4]: inactive
outcome [5]: inactive
outcome [12]: inactive
outcome [6]: inactive
outcome [7]: inactive
outcome [8]: inactive
outcome [13]: inactive
outcome [9]: inactive
outcome [14]: inactive

O=C(NO)C1(NS(=O)(=O)c2ccc(Oc3ccc(F)cc3)cc2)CCOCC1
outcome [15]: inactive
outcome [2]: inactive
outcome [3]: inactive
outcome [4]: inactive
outcome [5]: inactive
outcome [12]: inactive
outcome [16]: inactive
outcome [6]: inactive
outcome [7]: inactive
outcome [8]: inactive
outcome [13]: inactive
outcome [9]: inactive
AC50 [10]: 18.1 µM (active)
outcome [11]: inactive
outcome [14]: inactive

CC(C)C(=O)Nc1ccc([N+](=O)[O-])c(C(F)(F)F)c1
outcome [1]: inactive
outcome [2]: inactive
outcome [3]: inactive
outcome [4]: inactive
outcome [5]: inactive
outcome [12]: inactive
outcome [6]: inactive
outcome [7]: inactive
outcome [8]: inactive
outcome [13]: inactive
outcome [9]: inactive
outcome [14]: inactive

O=S1(=O)CCCO1
outcome [15]: inactive
outcome [2]: inactive
outcome [3]: inactive
outcome [4]: inactive
outcome [5]: inactive
outcome [12]: inactive
outcome [6]: inactive
outcome [7]: inactive
outcome [8]: inactive
outcome [13]: inactive
outcome [10]: inactive
outcome [14]: inactive

CCOC(N)=O
outcome [1]: inactive
outcome [2]: inactive
outcome [4]: inactive
outcome [5]: inactive
outcome [12]: inactive
outcome [6]: inactive
outcome [7]: inactive
outcome [8]: inactive
outcome [13]: inactive
outcome [9]: inactive
outcome [14]: inactive

COc1cc(C(C)C)c2c(c1)S(=O)(=O)N(COc1cc(=O)n3cccc(OCCN4CCCCC4)c3n1)C2=O
AC50 [1]: 24.6 µM (active)
AC50 [2]: 15.3 µM (active)
AC50 [3]: 20 µM (active)
outcome [4]: inactive
outcome [5]: inactive
outcome [12]: inactive
outcome [16]: inactive
outcome [7]: inactive
outcome [8]: inactive
outcome [13]: inactive
outcome [9]: inactive
outcome [14]: inactive

CC[C@H](C)C(=O)O[C@H]1C[C@H](O)C=C2C=C[C@H](C)[C@H](CC[C@@H](O)C[C@@H](O)CC(=O)O)[C@H]21
outcome [1]: inactive
outcome [15]: inactive
outcome [2]: inactive
outcome [3]: inactive
outcome [4]: inactive
outcome [5]: inactive
outcome [12]: inactive
outcome [7]: inactive
outcome [8]: inactive
outcome [13]: inactive
outcome [9]: inactive
outcome [14]: inactive

c1ccc(C(O[C@@H]2CCCN(CCc3ccc4c(c3)OCO4)C2)c2ccccc2)cc1
AC50 [15]: 44.8 µM (active)
AC50 [2]: 45.8 µM (active)
AC50 [3]: 36 µM (active)
AC50 [4]: 42 µM (active)
outcome [5]: inactive
AC50 [12]: 33.4 µM (active)
AC50 [16]: 37.2 µM (active)
AC50 [6]: 42.4 µM (active)
outcome [7]: inactive
outcome [8]: inactive
AC50 [13]: 38.2 µM (active)
outcome [9]: inactive
AC50 [14]: 53.6 µM (active)

c1ccc2ncccc2c1
outcome [1]: inactive
outcome [2]: inactive
outcome [3]: inactive
outcome [4]: inactive
outcome [5]: inactive
outcome [12]: inactive
outcome [6]: inactive
outcome [7]: inactive
outcome [8]: inactive
outcome [13]: inactive
outcome [9]: inactive
outcome [14]: inactive
